MBD2 DNA inh = blocks human MBD2 binding to methylated DNA; inhibition, % at 4.4 µM; actives 0.31% (n = 370,000); TR-FRET, MBD2 binding to methylated oligonucleotide; in the data active = inhibition above about 13%
PG9 Ab binder = binds the HIV-1 gp120 antibody PG9. TR-FRET gp120-PG9 antibody binding. inhibition, % at 6.7 µM. actives 0.43% (n = 360,000). AID 624416; in the data active = inhibition above about 8.5%
LEDGF integ inh = blocks HIV-1 LEDGF/p75-dependent DNA integration; inhibition, % at 3.7 µM; actives 0.64% (n = 370,000); AID 743269; TR-FRET IN-LEDGF/p75 DNA integration, Eu/Cy5;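 active = inhibition above the screen-wide mean plus 3 SD, cut at about 13% in these data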;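 also: signal is the Cy5 over europium emission ratio at 671 and 618 nm; 0% = plate median of compound wells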
UHRF1 MBD2 ctr = blocks human UHRF1 binding to methylated DNA. actives 0.75% (n = 370,000). AID 687016. UHRF1 binding to methylated oligo, TR-FRET. inhibition, % at 4.4 µM; in the data active = inhibition above about 21%;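 also: UHRF1 SRA domain binding a hemimethylated CpG hairpin DNA probe; 0% = median of test compound wells and 100% = reference inhibitor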
rCAG RNA binder = molecules binding r(CAG) RNA repeats; r(CAG) RNA repeat, TO-PRO-1 dye displacement fluorescence; inhibition, % at 3 µM; actives 1.3% (n = 370,000); AID 651821;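 active = inhibition above the plate cutoff, the mean of all test compounds on that plate plus 3 SD, cut at about 35% in these data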;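 also: 0% = DMSO alone and 100% = 100 µM mitoxantrone as full dye displacement; higher means more dye released from RNA so lower well fluorescence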
DNMT1 block = inhibitors of human DNMT1 | P26358 | DNMT1 molecular beacon, Hinp1I cleavage, fluorescence | inhibition (reported as % activation of signal), % at 10 µM | actives 0.83% (n = 360,000) | AID 588458; in the data active = inhibition above about 50%
Target sequence (P26358 504-1616 limits assumed): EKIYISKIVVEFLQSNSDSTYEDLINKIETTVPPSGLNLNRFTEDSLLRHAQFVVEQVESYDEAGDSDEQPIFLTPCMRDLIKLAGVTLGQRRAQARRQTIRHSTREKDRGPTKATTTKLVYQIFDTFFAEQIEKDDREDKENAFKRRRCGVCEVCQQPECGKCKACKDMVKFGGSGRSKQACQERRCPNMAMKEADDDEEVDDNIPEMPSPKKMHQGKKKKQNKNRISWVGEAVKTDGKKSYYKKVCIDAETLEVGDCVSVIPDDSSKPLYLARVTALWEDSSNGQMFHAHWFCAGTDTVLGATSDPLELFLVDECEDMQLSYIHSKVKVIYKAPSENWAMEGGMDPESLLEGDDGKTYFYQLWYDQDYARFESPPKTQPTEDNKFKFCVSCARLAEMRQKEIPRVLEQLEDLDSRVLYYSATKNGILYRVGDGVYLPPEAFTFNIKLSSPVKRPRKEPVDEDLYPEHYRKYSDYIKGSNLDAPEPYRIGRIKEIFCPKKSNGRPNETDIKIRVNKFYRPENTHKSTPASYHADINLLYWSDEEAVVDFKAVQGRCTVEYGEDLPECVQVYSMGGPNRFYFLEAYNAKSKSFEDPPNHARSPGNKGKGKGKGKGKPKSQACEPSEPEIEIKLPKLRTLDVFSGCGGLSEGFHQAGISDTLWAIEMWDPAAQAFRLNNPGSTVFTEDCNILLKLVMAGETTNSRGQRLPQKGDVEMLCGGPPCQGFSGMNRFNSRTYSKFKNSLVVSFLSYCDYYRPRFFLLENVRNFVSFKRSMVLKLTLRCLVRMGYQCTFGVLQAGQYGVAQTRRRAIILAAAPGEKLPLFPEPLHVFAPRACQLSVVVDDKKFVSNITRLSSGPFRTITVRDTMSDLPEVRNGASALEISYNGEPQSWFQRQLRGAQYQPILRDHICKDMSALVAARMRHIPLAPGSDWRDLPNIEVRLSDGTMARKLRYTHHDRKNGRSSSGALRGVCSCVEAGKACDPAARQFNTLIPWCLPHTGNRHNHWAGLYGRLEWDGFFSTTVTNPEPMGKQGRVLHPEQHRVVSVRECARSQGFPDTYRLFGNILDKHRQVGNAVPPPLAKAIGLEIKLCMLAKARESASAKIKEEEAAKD
An asterisk follows results filed as active; . = no result shown. Compounds with a hit are over-represented: about 3.5% of the library has one in this group of screens.

SMILES	MBD2 DNA inh	PG9 Ab binder	LEDGF integ inh	UHRF1 MBD2 ctr	rCAG RNA binder	DNMT1 block
Cc1ccc([C@H]2N[C@]3(CCCN(Cc4ccc(Br)cc4)C3=O)[C@H]3C(=O)N(Cc4ccccc4)C(=O)[C@@H]23)cc1	-6	0	-4	-4	2	-12
CC1(C)CC(=O)C2=C(C1)N(CC1CCCO1)C(=O)NC2(C(F)(F)F)C(F)(F)F (stereo not given)	11	-2	0	23*	2	2
CCOC(=O)C1=C[C@@H](C(C)(C)C)N(S(=O)(=O)c2ccccc2C)[C@H]1c1ccc(Cl)cc1	3	-1	-4	-1	4	4
COc1ccc(C(=O)COC(=O)c2ccccc2NS(=O)(=O)c2ccc(O)c([N+](=O)[O-])c2)cc1	3	0	-1	2	92*	-11
C[C@@H]1COc2cc(N3CCCCC3)ccc2S(=O)(=O)N1	10	-1	-1	22*	2	.
Cn1cccc1/C=N/NC(=O)c1ccc[n+]([O-])c1	1	0	2	22*	-2	-1
C/C=C\C=C/C(=O)Nc1cccc(C2=NOC3(C2)C[C@@H](C(N)=O)N(C(=O)/C=C/C=C\C)C3)c1 (stereo not given in full)	.	.	.	.	.	64*
CCc1nc(N)c(C#N)c(-c2ccc(O)c(OC)c2)c1C	6	2	0	1	-4	0
O=C(c1nc2ccccn2c1CNCCCn1cccn1)N1CCCC1	7	0	2	24*	1	0
Cc1ccc(CNc2nc(C)c(C(=O)N(C)C)s2)cc1	-4	2	1	-1	0	1
Cn1c(N)c(C(=O)COC(=O)Cc2ccc(Cl)c(Cl)c2)c(=O)n(C)c1=O	-3	0	0	0	3	0
CCOc1ccc(CCN2C(=O)C(=O)N([C@@H](Cc3ccccc3)CN3CCC[C@H]3CN3C(=O)C(=O)NC[C@@H]3Cc3ccccc3)C[C@@H]2Cc2ccccc2)cc1	-2	2	2	-1	9	.
COc1ccc(OC)c(S(=O)(=O)Nc2cccc3ccccc23)c1	0	-2	0	-3	1	-25
COC(=O)Cc1c(C(=O)OC)nnn1-c1ccc(OC)cc1	1	0	1	3	-1	0
CC(Oc1ccc(S(=O)(=O)N2CCCC2)cc1[N+](=O)[O-])C(=O)N(C)c1ccccc1 (stereo not given)	1	0	-5	1	-5	2
CCCc1nc2c(C)cc(Br)cn2c1Cc1ccc(C)cc1	7	-1	-4	22*	10	1
CCCCc1c(Cc2cccc(F)c2)ncn1CCc1ccccc1OC	5	2	10	21*	-2	.
N#Cc1ccc(-c2csc(NC3=NCCCCC3)n2)cc1	3	-1	1	39*	-2	3
CCOc1cccc(-c2nc3cc(C)ccc3o2)c1	11	-1	11	26*	2	3
Cn1c(=O)[nH]c(=O)c2c1nc(SCCN1CCOCC1)n2CCCc1ccccc1	0	19*	8	2	2	1
CCc1nnc(NS(=O)(=O)c2ccc(NC(=O)c3ccccc3)cc2)s1	-5	-1	-3	-5	9	3
O=C(NCCN1CCC(Cc2ccccc2)CC1)C1CCCN(S(=O)(=O)c2ccc([N+](=O)[O-])cc2)C1 (stereo not given)	2	.	-4	0	2	.
COC(=O)c1ccc2nc(-c3ccc(OC)c(OC)c3)c(Cc3ccc(OC)cc3C)n2c1	12	-2	-3	21*	18	-18
O=C(c1ccc(-c2nnc(Nc3cccc(Cl)c3)c3ccccc23)cc1)N1C[C@H]2C[C@H](C1)c1cccc(=O)n1C2	5	-2	2	9	5	74*
Cc1ccc(NC(=O)c2cccc3c2-c2ccccc2C3=O)c(C)c1	0	.	-4	-3	7	.
SMILES	MBD2 DNA inh	PG9 Ab binder	LEDGF integ inh	UHRF1 MBD2 ctr	rCAG RNA binder	DNMT1 block
Cc1ccc(N2C(=O)NC3(CCCCC3)C2=O)cc1	11	-1	-4	23*	-3	-2
Cc1cc(CSc2ccccc2)ccc1NC(=O)c1ccc(Br)cc1	-3	-1	0	33*	3	21
COc1ccc2c(c1OC)CN(C)CCc1cc3c(cc1C(=O)C2)OCO3	13	-2	6	21*	-1	0
Cc1ccc(S(=O)(=O)NCCC(=O)NC2CCC(C)CC2)cc1 (stereo not given)	7	2	-2	2	2	-1
COc1ccc(NC(=O)N[C@@H](CCSC)C(=O)O)cc1OC	2	1	-1	-6	-2	0
COC(=O)c1ccc2nc(-c3cccc(Cl)c3)c(Cc3ccsc3)n2c1	9	0	-2	22*	12	3
CC(=O)Nc1ccc(Oc2cnc3ccccc3n2)cc1	5	-1	1	-5	4	2
CCC(C)(C)NC(=O)C(c1ccc(OC)cc1)N(C(=O)CCC(=O)Nc1cc(C)on1)c1cc(OC)ccc1OC (stereo not given)	5	2	0	0	3	-3
CC(C)C[C@@H]1COc2cc(Br)ccc2S(=O)(=O)N1Cc1cn(Cc2ccccc2)nn1	0	.	-2	0	4	.
O=C(O)c1cccc(N/N=C/c2cccc3ccccc23)c1	-3	-2	-1	42*	12	3
COC(=O)Cn1cnc2c(Cl)nc(F)nc21	1	-2	1	0	-1	3
C/C(=N/Nc1cc(-c2ccccc2)nc(-c2ccccc2)n1)c1ccc(O)cc1	7	-1	2	2	17	-34
CC1CCCN(Cc2c(O)ccc3c2O/C(=C\c2ccco2)C3=O)C1 (stereo not given)	6	-1	29*	14	27	61*
COc1cccc(CNC(=O)[C@@H]2CCCN2C(=O)[C@@H]2CCCN2C(=O)c2cccs2)c1	-2	1	-1	-1	2	.
O=C(/C=C/c1ccc(Cl)cc1)N1CCN(CCN2C(=O)c3cccc4cccc(c34)C2=O)CC1	-2	0	-1	31*	1	-3
COc1ccc(NCC(=O)N2CCCC2)cc1Cl	-3	-2	53*	-1	-1	1
COc1ccc(Nc2cccc3ccccc23)cc1	3	-2	3	21*	3	1
Cc1ccc(N2CC(O)CSC2=Nc2ccccc2)cc1 (stereo not given)	-1	-1	1	-1	0	3
